# Data taken from the supplement of paper PMC7530171.
# ± gives the standard deviation.
# Test system: THP-1
# Experiment: THP-1 cell loss relative to DMSO control; higher = more host cell loss (toxicity); extreme values may be limits of the assay
# Conditions: 10 µM; 4 days; infection: M. tuberculosis H37Rv
# Description: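 OICR kinase inhibitor library screened in duplicate at 10 uM against M. tuberculosis-infected THP-1 macrophages, 4 days at 37 C. THP-1 cell loss (cytotoxicity or loss of adherence) was quantified from Hoechst-stained nuclei counts by high-content imaging and normalised to the 1% DMSO control; 100 = complete loss of host cells.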
row,SMILES,THP-1 cell loss
1,Cc1ccc(NC(=O)c2cccc(N(C)C)c2)cc1NC(=O)c1ccc(O)cc1,3.71 ± 3.8%
2,N#C/C(=C\c1ccc(O)c(O)c1)C(=O)Nc1ccccc1,9.72 ± 2.5%
3,NS(=O)(=O)c1ccc(Nc2nc(OCC3CCCCC3)c3[nH]cnc3n2)cc1,0.876 ± 1.2%
4,COc1cc2ncn(-c3cc(OCc4ccccc4C(F)(F)F)c(C(N)=O)s3)c2cc1OC,12.2 ± 11%
5,CC[C@@H]1/C=C(\C)C[C@H](C)C[C@H](OC)[C@H]2O[C@@](O)(C(=O)C(=O)N3CCCC[C@H]3C(=O)O[C@H](/C(C)=C/[C@@H]3CC[C@H](Cl)[C@H](OC)C3)[C@H](C)[C@@H](O)CC1=O)[C@H](C)C[C@@H]2OC [Pimecrolimus],28.5 ± 3%
6,CN1CCC(COc2cnc(-c3cccc(Cn4nc(-c5cccc(C#N)c5)ccc4=O)c3)nc2)CC1,90.4 ± 14%
7,Cc1ccc(-n2nc(C(C)(C)C)cc2NC(=O)Nc2ccc(OCCN3CCOCC3)c3ccccc23)cc1,50 ± 71%
8,Cn1cnc2c(F)c(Nc3ccc(Br)cc3Cl)c(C(=O)NOCCO)cc21,82.3 ± 9.6%
9,CC(C)(C)c1nc2c3cc[nH]c(=O)c3c3cc(F)ccc3c2[nH]1 [Merck-5],46.3 ± 11%
10,O=C1NC(=O)/C(=C/c2ccc3c(c2)OC(F)(F)O3)S1,7.44 ± 3.3%
11,CC(C)n1nc(-c2cc3cc(O)ccc3[nH]2)c2c(N)ncnc21,92.9 ± 10%
12,O=C1NCc2c1c1c3ccccc3[nH]c1c1[nH]c3ccccc3c21,35.8 ± 3.5%
13,FC(F)c1nc2ccccc2n1-c1nc(N2CCOCC2)nc(N2CCOCC2)n1,35.9 ± 1.9%
14,Cc1ccc(F)c(NC(=O)Nc2ccc(-c3cccc4[nH]nc(N)c34)cc2)c1,84.1 ± 22%
15,COCC(=O)NC/C=C/c1ccc2ncnc(Nc3ccc(Oc4ccc(C)nc4)c(C)c3)c2c1,25.9 ± 5.7%
16,COc1cc2nccc(Oc3ccc(NC(=O)Nc4cc(C)on4)c(Cl)c3)c2cc1OC,27.4 ± 5%
17,Cn1cc(-c2ccc3nnc(Sc4ccc5ncccc5c4)n3n2)cn1,10.4 ± 3.7%
18,COc1ccc(CNC(=O)Nc2ncc([N+](=O)[O-])s2)cc1,80.8 ± 27%
19,CCCCCCCC(=O)OCCOC(=O)CCCCCCC [Dioctanoylglycol],4.61 ± 6.5%
20,COc1cc2c(N3CCN(C(=O)Nc4ccc(OC(C)C)cc4)CC3)ncnc2cc1OCCCN1CCCCC1,4.46 ± 6.3%
21,Cn1c2ccccc2c2c3c(c4c5ccccc5n(CCC#N)c4c21)CNC3=O,32.2 ± 18%
